Data from PubChem BioAssay (NCATS).
“And” between values parts separate entries of the source, which are not always exact repeats. Equal values may be shown once. Inconclusive results are not listed. The source made the active and inactive calls. The call rests on the fitted dose curve; in most records, active means well fitted curve in the direction sought with a large enough effect; inconclusive means small, poorly fitted or top-dose-only effect, or another doubt; inactive means no such curve, though single readings can be large; an effect the other way counts as inactive or inconclusive.

How the values were obtained:
[1] = target: Cellular tumor antigen p53 (Homo sapiens) (UniProt P04637); test: Primary qHTS for small molecule compounds that upregulate eGFP-tagged delta133p53alpha (in N-terminal) cells. (AID 2060322); conditions: NCI-H358 eGFP-delta133p53alpha fluorescence, 24 h; activation: active compounds read high; further: nearly all actives have a fitted effect of over 75% in size; further: potency means the concentration at half of the fitted maximal effect;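 on activation: series mostly up to about 56 µM; 0% = DMSO vehicle and 100% = reference activator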
Method in brief: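 NCI-H358 cells pre-induced 24 h with 10 ng/ml doxycycline to express N-terminal eGFP-delta133p53alpha, then dosed 24 h at 37C without doxycycline; fixed, Hoechst-stained, GFP intensity by laser scanning cytometry, normalized to DMSO (0%) and 57.5 uM 5-azacytidine (100%).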

[2] = target: Aldehyde dehydrogenase, mitochondrial (Homo sapiens) (UniProt P05091); test: qHTS for Inhibitors of the Aldehyde Dehydrogenase Family (ALDH2) Primary screen (AID 2061308);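 further: plate controls were vehicle for no effect and reference inhibitor for full effect; nearly all actives have a fitted effect of over 55% in size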
[3] = target: Retinaldehyde dehydrogenase 3 (Homo sapiens) (UniProt P47895); test: qHTS for Inhibitors of the Aldehyde Dehydrogenase Family (ALDH1A3) Primary screen (AID 2061315);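 further: plate controls were DMSO vehicle for no effect and reference inhibitor for full effect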
[4] = target: Retinaldehyde dehydrogenase 3 (Homo sapiens) (UniProt P47895); test: qHTS for Inhibitors of the Aldehyde Dehydrogenase Family (ALDH1A3) Validation screen (AID 2061312); further: on the % scale 0 is the no-effect control and ±100 the full control effect; nearly all actives have a fitted effect of over 45% in size
[5] = BET inhibitor-based combinations targeting novel dependencies in MECOM-rearranged (r) AML: SET-2 cell line (AID 2202231); conditions: SET-2 AML cells viability, CellTiter-Glo luminescence, 48 h; viability: active compounds read low, concentration not given here; further: nearly all actives have a fitted effect of over 35% in size; further: potency means the concentration at half of the fitted maximal effect;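 on viability: plate controls were DMSO treated cells for no effect and wells without cells for full effect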
Method in brief: (§1)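 Cells were plated at 500 per well and exposed to an 11-point dose series of each drug for 48 hr. Viability was measured by CellTiter-Glo luminescence, normalized to DMSO and empty-well controls, and summarized as AUC and per-cell-line Z-AUC.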

[6] = BET inhibitor-based combinations targeting novel dependencies in MECOM-rearranged (r) AML: MV-4-11 cell line (AID 2202233); further: nearly all actives have a fitted effect of over 45% in size; further: potency means the concentration at half of the fitted maximal effect
Method in brief: (§2)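 Activity is given as area under the curve and as Z-AUC, mean-centred within each cell line. It comes from 11-point dose curves normalized to DMSO and empty wells. CellTiter-Glo luminescence was read after 48 hr drug exposure of 500 cells/well.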

[7] = BET inhibitor-based combinations targeting novel dependencies in MECOM-rearranged (r) AML: HNT-34 cell line (AID 2202234);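 further: plate controls were vehicle wells for no effect and cell-free wells for full effect; nearly all actives have a fitted effect of over 35% in size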
Method in brief: as §2

[8] = BET inhibitor-based combinations targeting novel dependencies in MECOM-rearranged (r) AML: AML-194 cell line (AID 2202237;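 further: plate controls were vehicle wells for no effect and wells without cells for full effect; nearly all actives have a fitted effect of over 40% in size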)
Method in brief: as §1

[9] = BET inhibitor-based combinations targeting novel dependencies in MECOM-rearranged (r) AML: OCI-AML3 cell line (AID 2202232); conditions: Potency: OCI-AML3 viability; further: nearly all actives have a fitted effect of over 35% in size; further: potency means the concentration at half of the fitted maximal effect
Method in brief: as §1

[10] = BET inhibitor-based combinations targeting novel dependencies in MECOM-rearranged (r) AML: UCSD-AML1 cell line (AID 2202235); further: nearly all actives have a fitted effect of over 40% in size; further: potency means the concentration at half of the fitted maximal effect
Method in brief: as §2

[11] = BET inhibitor-based combinations targeting novel dependencies in MECOM-rearranged (r) AML: AML-191 cell line (AID 2202236; further: nearly all actives have a fitted effect of over 35% in size; further: potency means the concentration at half of the fitted maximal effect)
Method in brief: as §1

Cellular tumor antigen p53 (Homo sapiens), sequence (P04637 whole entry, looked up): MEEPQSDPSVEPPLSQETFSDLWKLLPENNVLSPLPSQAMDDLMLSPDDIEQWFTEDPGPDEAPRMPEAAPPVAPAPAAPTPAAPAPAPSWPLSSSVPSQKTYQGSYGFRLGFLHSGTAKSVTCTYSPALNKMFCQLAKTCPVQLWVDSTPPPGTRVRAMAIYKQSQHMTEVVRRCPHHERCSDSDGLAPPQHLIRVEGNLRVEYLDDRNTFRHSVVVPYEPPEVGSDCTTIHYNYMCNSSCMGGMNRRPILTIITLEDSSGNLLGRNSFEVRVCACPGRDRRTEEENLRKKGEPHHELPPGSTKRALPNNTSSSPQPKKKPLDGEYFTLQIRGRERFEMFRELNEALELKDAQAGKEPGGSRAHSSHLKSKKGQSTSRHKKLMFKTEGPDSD

CC(C)(C)c1cc(C(C)(C)C)c2c(c1)C(O)(C(F)(F)F)C(=O)O2 (stereo not drawn)
inactive: activation [1] 23.2% | Potency [2] | Potency [3]

CC(=O)N1N=C(c2ccc(N)cc2)c2cc3c(cc2C[C@H]1C)OCO3
inactive: activation [1] -0.955% | Potency [2] | Potency [4] | Potency [3] | viability [5] 93.4% | Potency [6] | Potency [7] | Potency [8]

CCOc1ccc(Oc2ccc(OCc3cc(F)ccc3F)cc2)c(N)c1
inactive: activation [1] 3.57% | Potency [2] | Potency [3]

CC[C@@]1(O)C(=O)OCc2c1cc1n(c2=O)Cc2cc3c(OC)cccc3nc2-1
inactive: Potency [2] | Potency [3]
active: Potency [1] 6.59 µM

CCc1c(C(=O)C(N)=O)c2c(OCC(=O)O)cccc2n1Cc1ccccc1
inactive: activation [1] -24.6% and -2.39% | Potency [2] | Potency [4] | Potency [3] | viability [5] 113% | Potency [9] | Potency [6] | Potency [7] | Potency [10] | Potency [11] | Potency [8]

CN1C(=O)c2ccccc2NC(=O)[C@]12O[C@@H]2c1ccccc1
inactive: activation [1] -0.763% | Potency [2] | Potency [3]

CCCCC1C(=O)NC(=O)N(C2CCCCC2)C1=O (stereo not drawn)
inactive: activation [1] 17% | Potency [2] | Potency [3]

Cc1sc2c(c1C)C(c1ccc(Cl)cc1)=N[C@@H](CC(N)=O)c1nnc(C)n1-2
inactive: activation [1] 10% | Potency [2] | Potency [4] | Potency [3]
active: Potency [5] 0.372 µM | Potency [9] 105 nM | Potency [6] 83.3 nM

CCNC(=O)CC1N=C(c2ccc(Cl)cc2)c2cc(OC)ccc2-n2c(C)nnc21 (stereo not drawn)
inactive: activation [1] -24.1% and -15% and -22.4% | Potency [2] | Potency [4] | Potency [3] | Potency [8]
active: Potency [10] 9.34 µM | Potency [11] 13.2 µM

O=C1C=CC[C@@H]2[C@H]3CCCN4CCC[C@@H](CN12)[C@@H]34
inactive: activation [1] -8.56% and -6.68% | Potency [2] | Potency [4] | Potency [3] | viability [5] 108% | Potency [6] | Potency [7] | Potency [10]

CCOc1ccccc1-n1c(C(C)N2CCN(C(=O)COc3ccc(Cl)cc3)CC2)nc2ccccc2c1=O (stereo not drawn)
inactive: activation [1] 0.955% | Potency [2] | Potency [4] | Potency [3]
active: Potency [5] 1.32 µM | Potency [6] 3320 nM | Potency [11] 2.63 µM

N#Cc1ccc([C@H]2CCCC[C@H]2O)cc1C(F)(F)F
inactive: activation [1] 11% | Potency [2] | Potency [4] | Potency [3]

CC1=C2C[C@H]3[C@@H](CC=C4C[C@@H](O)CC[C@@]43C)[C@@H]2CC[C@]12O[C@@H]1C[C@H](C)CN[C@H]1[C@H]2C
inactive: activation [1] 2.39% | Potency [2] | Potency [4] | Potency [3] | viability [5] 113% | Potency [9] | Potency [7] | Potency [10] | Potency [11] | Potency [8]

C1=C2CCCN[C@H]2[C@@H]2C[C@H]1[C@H]1CCCCN1C2
inactive: activation [1] -9.55% | Potency [2] | Potency [4] | Potency [3]

CCN(CC)C(=O)c1ccc(C2=CC3(CCNCC3)Oc3cccc(O)c32)cc1
inactive: activation [1] -5.25% | Potency [2] | Potency [4] | Potency [3] | viability [5] 99.6% | Potency [9] | Potency [6] | Potency [7] | Potency [10]

CCCCCn1cc(C(=O)Oc2cccc3cccnc23)c2ccccc21
inactive: activation [1] -4.77% | Potency [2] | Potency [4] | Potency [3]

CCCCCn1cc(C(=O)C2C(C)(C)C2(C)C)c2ccccc21
inactive: activation [1] -0.955% | Potency [2] | Potency [3]

Cc1sc2c(c1C)C(c1ccc(Cl)cc1)=NC(CC(=O)Nc1ccc(O)cc1)c1nnc(C)n1-2 (stereo not drawn)
active: Potency [5] 1.32 µM | Potency [6] 296 nM | Potency [10] 0.742 µM
inactive: activation [1] -21.2% | Potency [2] | Potency [4] | Potency [3]

CC[C@H]1C[C@H]2[C@@H]3CCC4=CC(=O)CC[C@@H]4[C@H]3CC[C@]2(C)[C@H]1O
inactive: activation [1] 5.67% | Potency [2] | Potency [3]

CC[C@H]1CN2CC[C@H]1C[C@@H]2[C@@H](O)c1ccnc2ccc(OC)cc12
inactive: activation [1] 17.9% | Potency [2] | Potency [3]

C[C@H]1CN(CC[C@H](O)C2CCCCC2)CC[C@@]1(C)c1cccc(O)c1
inactive: activation [1] -6.21% | Potency [2] | Potency [4] | Potency [3]

Cc1ccccc1-n1c(Cn2ncc3c(N)ncnc32)nc2cccc(C)c2c1=O
active: Potency [6] 8330 nM
inactive: activation [1] 66.5% and 6.21% | Potency [2] | Potency [4] | Potency [3] | viability [5] 112% | Potency [7] | Potency [11] | Potency [8]
